Laboratory results: PubChem BioAssay AID588405 (Sanford-Burnham Center for Chemical Genomics, 2011)
The whole screen tested about 360,000 compounds, of which about 6,200 (1.7%) were called active.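 Rule for the calls: active = inhibition of at least 50% at 20 µM; inactive = the rest.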 Shown is part of a subset that was picked to be rich in actives.

Experiment: Peg3 promoter-driven luciferase inhibitors, primary screen, cell-based, HeLa, luciferase luminescence (AID 588405)
Conditions: HeLa PEG-Prom luciferase reporter, overnight, at 20 µM, hits give high values

inhibition, active:
c1ccc2c(c1)C(=NC1CCCCC1)NC2=NC1CCCCC1 101%, CSc1nc2ccc(S(=O)(=O)N3CCc4ccccc43)cc2s1 52.1%, OC(CNCC1CCCO1)Cn1c2ccc(Br)cc2c2cc(Br)ccc21 (stereo not drawn) 104%, CCOc1ccc2nc(N(CCCN(C)C)C(=O)c3ccc(C(=O)c4ccccc4)cc3)sc2c1 105%, CC[C@@H]1Cc2cc(O)ccc2C2=C1c1ccc(O)cc1C[C@H]2CC 64.8%, COc1ccc(CC(N)c2csc(NC(=O)Nc3ccc(C(C)C)cc3)n2)cc1 (stereo not drawn) 100%, COC(=O)c1c(NC(=O)COc2ccc(Cl)cc2Cl)sc2c1CC(C)(C)NC2(C)C 92.3%, O=C(CCl)N(Cc1cccc([N+](=O)[O-])c1)c1cccc(Cl)c1 109%, COc1ccc(OC)c(Cc2cnc3nc(N)nc(N)c3c2C)c1 54.3%, CCCCNC(=O)C(C)N(CCN(C)C)C(=O)CCCCCN1C(=O)NC(c2ccc(Cl)cc2)C(C(=O)OCc2ccccc2)=C1C (stereo not drawn) 91.8%

inhibition, inactive:
C/C(=N\NC(=O)Cc1ccccc1[N+](=O)[O-])c1cccnc1 17.7%, Clc1ccccc1Nc1nc(NCc2cccs2)nc2ccsc12 7.17%, Cc1ccccc1OCCC(=O)OCC(=O)NC(C)c1ccccc1 (stereo not drawn) -0.76%, CN(C)CCN1CCN(c2cc(-c3cccc(Cl)c3)nc3ccnn23)CC1 7.56%, O=C(NC1CCCC1)C(c1c(F)cccc1Cl)N(C(=O)c1csnn1)C1CC1 (stereo not drawn) 16.7%, C=CCC1(C#N)C(=S)NC(C)=C(C(=O)OCC)C1c1ccccc1 (stereo not drawn) 3.78%, Cc1ccc2nc(-c3ccncc3)cc(C(=O)Nc3ccc(OC(F)F)cc3)c2c1 27.7%, COc1cccc(-c2cnc(C(O)c3ccccc3OC)[nH]2)c1 (stereo not drawn) -9.16%, Cc1cc(NC(=O)CSc2nc(C(C)C)nc3sc4c(c23)CCC(C)C4)no1 (stereo not drawn) -3.65%, O=C(NCc1ccco1)c1cccc(-c2ccc3nncn3c2)c1 6.82%, CC1(C(=O)NCc2ccc3c(c2)OCO3)CCN1C(=O)Cc1cccs1 (stereo not drawn) -1.89%, CC(C)NC(=O)Nc1ccc2c(c1)C(=O)N([C@H](C)CO)C[C@H](C)[C@@H](CN(C)Cc1ccc(C(F)(F)F)cc1)OCCCC[C@@H](C)O2 12.5%, COCCNC(=O)C1(C)CCCN(Cc2cccc(F)c2)C1 (stereo not drawn) 1.57%, O=C(CNC(c1ccccc1)c1ccccc1)Nc1ccc(F)cc1 6.17%, CCc1nc2c(OCCOc3ccccc3)cccn2c1N(C)C(=O)c1ccc(OC)cc1 11.8%, CC12CCC(=O)C=C1CCC1C2C(O)CC2(C)C1CCC2(O)C(O)CO (stereo not drawn) 10.9%, CCc1nc2ccc(C(=O)N(C)Cc3ccco3)cn2c1N(C)C(=O)Cc1ccccc1 8.02%, CCc1nc2ccc(C(=O)Nc3cccc(OC)c3)cn2c1N(CCC(C)C)CCN(C)C -15.1%, O=C(O)CCN1C(=O)CC2(CCCCC2)C1=O -1.96%, O=c1c2ccccc2ncn1/N=C/c1ccccc1 -247%, Cc1ccc(CN2CCC(N3CCC(C(=O)NCC4CCCO4)CC3)CC2)o1 (stereo not drawn) -0.4%, CC(C)(C)OC(=O)C[C@@H]1C/C=C\C[C@@H](CC(=O)N[C@H](CO)Cc2ccccc2)C(=O)NC[C@@H](c2ccccc2)OC1=O -6.65%, CCCCNc1c(-c2ccc(OC)c(Sc3ccc(OC)cc3)c2)nc2ccc(Cl)cn12 -44%, CCN(CC)c1ncnc2c1ncn2[C@H]1CN(Cc2cccs2)C[C@@H](CO)O1 5.39%, Cc1nc2c(OCc3ccc(Cl)cc3)cccn2c1N(C)Cc1cccs1 6.73%, CCOC(=O)C1=C(CN2CCc3ccccc32)NC(=O)NC1c1cc(C)ccc1C (stereo not drawn) 34.6%, CCc1ccc2c(c1)NC(=O)C2(C)Cc1ccc(OC(F)(F)F)cc1 (stereo not drawn) 32.7%, CC(NC(=S)Nc1ccccc1)C(c1cccs1)N1CCOCC1 (stereo not drawn) 14.7%, CC(=O)c1ccc(-c2cnc3c(NC=O)cc(-c4cccc(NS(C)(=O)=O)c4)cn23)cc1 48.1%, CC(OC(=O)CNC(=O)c1ccc(Cl)c([N+](=O)[O-])c1)C(=O)NCc1ccco1 (stereo not drawn) 3.12%, CC(C(=O)NC1CCS(=O)(=O)C1)N1C(=O)/C(=C/c2ccc(Cl)cc2)SC1=S (stereo not drawn) -7.3%, COc1ccc(C2CC(c3cccc(OC)c3)=NN2c2ccc(S(N)(=O)=O)cc2)cc1 (stereo not drawn) -21.8%, CN[C@H](C(=O)NC[C@H]1O[C@@H](n2cnc3c(N)ncnc32)[C@H](O)[C@@H]1O)[C@@H](C)OCc1ccccc1 -6.23%, Nc1ncnc2c1ncn2[C@@H]1O[C@H](C(=O)NCC(F)(F)F)[C@@H](O)[C@H]1O 4.09%, CCC(=O)N1CCCC1(C)C(=O)Nc1ccc2c(c1)CCN2C(C)=O (stereo not drawn) 4.54%, Cc1ccccc1-c1nc(NC(C)C)nc2cc(-c3ccccc3)sc12 7.19%, COc1ccc(-c2cc3c(c4c2ccn4C)C2CCC3C2)cn1 (stereo not drawn) -6.53%, C=CC[C@@H](CC(=O)N[C@@H](CO)Cc1ccccc1)C(=O)NCCOC(=O)[C@@H](CC=C)CC(=O)OC(C)(C)C 4.88%
